# Screening data from PubChem.
# HEK cytotox: kills HEK 293 cells; HEK 293 viability, ATP luminescence (CellTiter-Glo), 48-72 h; Potency, µM (doses to about 115 µM), for inactives: at the top dose activity change, negative = cytotoxicity, hits mostly inhibitors; 94,000 compounds, 6.6% hits; AID 1345083; note: nearly all actives have a fitted effect of over 60% in size
#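 HEK 293 cells seeded at 250 cells/well were exposed to compound for 48 or 72 hr at 37 degree Celsius. Viability taken as ATP content by CellTiter-Glo luminescence.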
# 3T3 cytotox: kills NIH 3T3 cells; NIH 3T3 viability, CellTiter-Glo ATP luminescence, 48-72 h; 94,000 compounds, 4.3% hits; Potency, µM (titrated, usually from 96.7 µM), for the others: at the top dose activity change, negative = cytotoxicity, usual class: inhibitors; note: nearly all actives have a fitted effect of over 55% in size
#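 Viability of NIH 3T3 cells after 48 or 72 hr compound treatment at 37 °C was assessed by CellTiter-Glo, with luminescence imaged following a 10 min room-temperature step.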
# HEK293 viab: counter-screen for SNCA expression inhibitors: cell viability; AID 1671193; HEK-293-SNCA-luc viability, GF-AFC fluorescence, 24 h; Potency, µM (doses to about 57.1 µM), for the others: top-dose activity change, negative = cytotoxicity, most hits filed as cytotoxic; 150,000 compounds, 0.12% hits;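 note: 0% = DMSO-treated cells and -100% = medium-only wells without cells; nearly all actives have a fitted effect of over 30% in size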
#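 Cytotoxicity counterscreen: after 24 h compound treatment of genome-edited SNCA-luciferase HEK-293 cells, live-cell protease substrate GF-AFC read by fluorescence after 30 min; activity scaled between DMSO (0%) and medium-only (-100%), curves Hill-fitted.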
# SNCA expr inhib: inhibitors of alpha-synuclein (SNCA) gene expression; 140,000 compounds, 0.17% hits; AID 1671194; Potency, µM (series often up to 57.2 µM), for the others: top-dose activity change, negative = inhibition, most hits filed as inhibitors; HEK-293 SNCA-luciferase knock-in, luminescence, 24 h;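 note: plate controls were DMSO cells for no effect and cell-free wells for full effect; nearly all actives have a fitted effect of over 45% in size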
# hNpr1 antagonist: antagonists of human natriuretic peptide receptor Npr1 | P16066 | HEK293 hNpr1 GloSensor cGMP, ANP-stimulated luminescence | Potency, µM (titrated, usually from 46.3 µM), for the others: top-dose activity change, negative = inhibition, usual class: inhibitors | 76,000 compounds, 1.6% hits; calls by dose curve; note: nearly all actives have a fitted effect of over 60% in size
# Target sequence (P16066 whole entry, looked up): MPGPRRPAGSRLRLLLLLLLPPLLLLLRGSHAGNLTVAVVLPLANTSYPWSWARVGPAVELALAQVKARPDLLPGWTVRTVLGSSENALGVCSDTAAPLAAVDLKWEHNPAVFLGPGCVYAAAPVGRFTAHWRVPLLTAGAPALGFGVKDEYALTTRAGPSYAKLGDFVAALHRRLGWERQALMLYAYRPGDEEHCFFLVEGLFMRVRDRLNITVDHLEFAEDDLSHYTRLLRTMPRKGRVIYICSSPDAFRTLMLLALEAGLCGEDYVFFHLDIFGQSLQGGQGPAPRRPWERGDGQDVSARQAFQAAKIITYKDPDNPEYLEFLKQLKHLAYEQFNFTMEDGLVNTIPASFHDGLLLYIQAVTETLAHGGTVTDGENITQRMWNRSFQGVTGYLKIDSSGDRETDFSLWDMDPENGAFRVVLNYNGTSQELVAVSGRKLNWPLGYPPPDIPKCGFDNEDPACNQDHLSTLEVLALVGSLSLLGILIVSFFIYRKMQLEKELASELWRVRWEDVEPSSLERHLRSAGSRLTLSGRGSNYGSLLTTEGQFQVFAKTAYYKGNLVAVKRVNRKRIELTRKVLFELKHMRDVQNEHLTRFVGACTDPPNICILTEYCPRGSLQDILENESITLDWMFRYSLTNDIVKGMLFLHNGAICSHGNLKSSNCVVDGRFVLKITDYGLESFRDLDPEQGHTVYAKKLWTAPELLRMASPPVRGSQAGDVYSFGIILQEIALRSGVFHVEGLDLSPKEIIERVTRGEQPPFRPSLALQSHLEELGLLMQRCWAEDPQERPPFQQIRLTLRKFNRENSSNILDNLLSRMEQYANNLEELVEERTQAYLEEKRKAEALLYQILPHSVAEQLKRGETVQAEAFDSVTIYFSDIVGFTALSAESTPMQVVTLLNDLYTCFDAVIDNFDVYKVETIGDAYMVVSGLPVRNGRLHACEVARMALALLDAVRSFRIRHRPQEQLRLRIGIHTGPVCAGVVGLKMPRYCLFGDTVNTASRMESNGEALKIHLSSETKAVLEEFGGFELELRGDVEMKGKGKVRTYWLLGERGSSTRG
#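 HEK293 cells stably expressing human Npr1 and cGMP GloSensor pGS-40F, loaded 2 h with 2% GloSensor reagent, given compound 30 min at room temperature. Luminescence read before and 20 min after 0.1 nM hNppA.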
# Luciferase inh: inhibitors of firefly (Photinus pyralis) luciferase; Potency, µM (top dose mostly 115 µM), usual class: inhibitors; 76,000 compounds, 2.5% hits; purified P. pyralis luciferase, luminescence, biochemical; P08659; AID 1347043; note: nearly all actives have a fitted effect of over 65% in size
#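 Inhibitors were tested against purified firefly luciferase in a biochemical, low-substrate format (both substrates at 10uM) and luminescence measured with a CCD imager.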
# * hit, by the source's call; i = inactive; u = inconclusive; x = no result shown; [ ] = another dose, or the depositor's remark. Most compounds without a hit are left out; they make up all but 7.2% or so of the library. Unless noted, calls come from the whole dose curve; as a rule, active = well fitted curve in the direction sought with a large enough effect; inconclusive = small, poorly fitted or top-dose-only effect, or another doubt; inactive = no such curve, though single readings can be large; an effect the other way counts as inactive or inconclusive. Unless noted, % is set by controls: 0 for no effect and ±100 for the full control effect; potency is the fitted concentration of half-maximal effect.
SMILES,HEK cytotox,3T3 cytotox,HEK293 viab,SNCA expr inhib,hNpr1 antagonist,Luciferase inh
COc1ccc(-c2ccc3c(c2)C(=O)N2CC[C@H](NC(=O)COCC(=O)O)[C@H]2C(=O)N3)c(OC)c1,-23.8%,-16.3%,0.5%,1.4%,1.0%,u
COc1cccc(-c2nnnn2[C@H]2CO[C@H]3[C@@H]2OC[C@@H]3NC(=O)c2ccc(C)cc2)c1,u,u,-5.2%[87.6 µM],20.3%[87.6 µM],u,u
O=C(C1CCOC1)N1CC(Oc2ccc(-c3nc(-c4ccccc4)no3)cc2)C1 (stereo unspecified),u,u,-11.9%,16.8%,3.16µM*,14.1µM*
O=C(NCc1ccc(Cl)cc1)C1CCc2nnc(C3CCN([S+](=O)([O-])c4ccccc4Cl)CC3)n21 (stereo unspecified),u,u,-12.8%[12.5 µM],6.7%,x,x
CC(=O)NC1(C)CCN(Cc2ccccc2-c2ccc3c(ccn3C)c2)C1 (stereo unspecified),100µM*,89.1µM*,-3.6%[87.6 µM],9.0%[87.6 µM],0.5%[70.6 µM],i
O=C(Cc1c[nH]c2ccccc12)NCc1cccnc1N1CCOCC1,-10.9%,-6.2%,0.2%,0.4%,5.7%,i
CC(C)(C)NC(=O)C[C@@H]1CCNC[C@@H]1Cc1cc(-c2ccc(C(C)(C)C)cc2)on1,12.6µM*,22.4µM*,u,u,-11.0%[70.6 µM],i
Cc1nc(-c2cccc(Cl)c2)n(CC(=O)Nc2ccc3c(c2)OCO3)c(=O)c1CCO,39.8µM*,u,-28.2%,-20.0%,-22.4%,i
Cc1nn(-c2ccccc2)c2c1C(C)N(C1CCN(C(=O)c3ccc(Cl)nc3)CC1)C2=O (stereo unspecified),u,35.5µM*,x,x,x,x
CCc1cccc(NC(=O)C2CCc3ncc(-c4ccsc4)n3C2)c1 (stereo unspecified),44.7µM*,u,-13.9%,16.3%,-4.5%,i
Cc1cccc(C(=O)NCCC2CCN(C(=O)Nc3cc(F)ccc3F)CC2)c1,-5.8%,-14.4%,-0.9%,36.8%,0.9%,i
Cc1ccc(CNC(=O)c2nc(S(=O)(=O)Cc3ccc(C)cc3)ncc2Cl)cc1,x,x,0.6%,7.4%,x,x
CSc1ccc(-c2cccc(CN3CCC(NC(=O)Nc4ccccc4)CC3)c2)cc1,u,14.1µM*,x,x,x,x
O=C(NCC1CC1)c1nc2c(o1)CCN(Cc1cccs1)CC2,u,-22.9%[138 µM],1.0%[87.6 µM],81.8%[87.6 µM],-13.9%[70.6 µM],70.8µM*
COc1ccc2[nH]c(C[C@@H]3C[C@@H](C(C)C)[C@H](CN(C)C)C=C3C)nc2n1,u,89.1µM*,-17.4%[87.6 µM],-13.5%[87.6 µM],-12.9%[70.6 µM],i
CN(C)c1cc(=O)c2ccnc(-c3ccc(O)c(F)c3)c2o1,0.4%[172 µM],31.6µM*,0.7%[87.6 µM],56.2%[87.6 µM],-1.8%[70.6 µM],i
CCN1CCN(C(=O)c2cc3n(n2)CC(c2ccc(Br)cc2)OC3)CC1 (stereo unspecified),u,u,12.4%,-7.9%,-25.4%,i
COCCn1ccc2c(C3=CCOCC3)nc(-c3ccc4c(c3)CNC4=O)cc21,u,u,12.9%[87.6 µM],38.6%[87.6 µM],-0.8%[70.6 µM],u
CSCCC(=O)N1CCCC(CCc2ccccc2F)C1 (stereo unspecified),u,39.8µM*,7.4%,5.2%,-3.9%,i
CCn1nc(C(C)C)cc1C(=O)N1CCN(C)C2(CCC(=O)N(C)CC2)C1 (stereo unspecified),i,-15.0%,2.4%,-8.5%,4.8%,i
COc1cc(C(=O)Nc2ccc3nn(-c4ccc(F)cc4)nc3c2)cc(OC)c1OC,x,x,2.5%,-2.1%,x,x
Cc1ccc(Nc2ccnc(N3CCC(NC(=O)Cc4cccc(Cl)c4)CC3)n2)cc1,25.1µM*,17.8µM*,u,u,x,x
O=C(C[C@H]1NC(=O)c2ccccc2NC1=O)Nc1ncc[nH]1,-1.2%,4.4%,4.4%,30.0%,-1.3%,i
O=C1Nc2ccccc2CC12CCCN2Cc1ccc(C(F)(F)F)cc1 (stereo unspecified),44.7µM*,u,u,u,x,x
CNc1nc(Nc2cnn([C@H]3CCN(C4COC4)C[C@@H]3F)c2Cl)ncc1C(F)(F)F,x,x,-6.6%,6.3%,x,x
SMILES,HEK cytotox,3T3 cytotox,HEK293 viab,SNCA expr inhib,hNpr1 antagonist,Luciferase inh
Cc1ccc(-c2ccc3nnc(CNC(=O)c4ccc(F)c(F)c4)n3n2)cc1C,u,u,-2.9%,u,4.4%,i
O=[S+]1([O-])NCC2(CCCN(Cc3ccc(C(F)(F)F)cc3)C2)Nc2ccccc21 (stereo unspecified),31.6µM*,u,-0.1%,-27.9%,-17.1%,i
COc1ccc(Nc2ccnc(N3CCC(N[S+](=O)([O-])c4ccc(C)cc4)CC3)n2)cc1,28.2µM*,25.1µM*,u,-30.2%,x,x
O=C(C[C@@H]1CCNC[C@@H]1Cc1cc(-c2ccc(F)cc2)on1)NCc1cccnc1,-2.2%[172 µM],2.2%[138 µM],2.0%[87.6 µM],27.1%[87.6 µM],-2.2%[70.6 µM],i
c1cncc(COc2cc3c(cn2)NCCN(Cc2ccsc2)C3)c1,u,-26.5%[138 µM],1.6%[87.6 µM],-17.7%[87.6 µM],-9.6%[70.6 µM],i
CC(C)[C@@H]1C[C@@H]2C[C@@H](NC3CCCC3)C[C@]2(c2ccccc2)CO1,-24.0%,u,x,x,x,x
CCc1ccc(NC(=O)Cn2c(N(C)Cc3ccccc3)nc(C)cc2=O)cc1,35.5µM*,u,3.1%,-29.7%,u,i
O=C(CN1CC2CC(C1)[C@H]1CCCC(=O)N1C2)NCc1ccccc1F (stereo partly specified),13.2%,2.1%,11.4%,-0.7%,1.9%,i
O=[N+]([O-])c1cccc(-c2noc([C@@H]3C[C@@H](O)CN3CC3CCCCC3)n2)c1,63.1µM*,u,-25.3%[87.6 µM],u,-11.7%[70.6 µM],i
Cc1noc(-c2cn(C3CCN(C(=O)c4ccc(OC(F)(F)F)cc4)CC3)nn2)n1,-1.6%,-33.5%,-8.1%,0.3%,5.6%,i
CCc1cccc(NC(=O)c2ccc3c(c2)N(C)C2CCCCCN2C3=O)c1 (stereo unspecified),35.5µM*,u,15.5%[12.5 µM],13.9%,-0.4%,u
CNS(=O)(=O)c1ccc(CCC(=O)N2CC[C@H]3CC[C@@H](C2)N3)cc1,u,-30.8%,6.4%,13.8%,0.9%,i
COC(=O)N1CCN(c2nccc(Nc3ccccc3F)n2)CC1,89.1µM*,u,u,61.9%[87.6 µM],x,x
COc1ccc(-c2cnc3[nH]cc(CC(=O)N4CCOCC4)c3c2)cn1,u,25.1µM*,-4.6%[87.6 µM],43.4%[87.6 µM],-26.5%[70.6 µM],u
CCOc1ccc(C(=O)N2CCC3(CC2)N(C)C(=O)CS3(=O)=O)cc1,-17.3%,-8.0%,-9.9%,1.9%,2.6%,i
Cc1cc2ncc(C(=O)N3CCC4(CC(=O)NC4=O)C3)c(=O)n2[nH]1 (stereo unspecified),i,1.8%,15.5%,5.2%,6.9%,i
Cc1noc(-c2nnn3c2COC(c2ccc(F)cc2)C3)n1 (stereo unspecified),1.9%,-4.4%,1.8%,-6.2%,-3.4%,i
COc1ccc(-n2c(=O)c3c(n2Cc2ccccc2)CN(C(=O)C(C)C)CC3)cc1,-3.8%[172 µM],10µM*,-10.3%[87.6 µM],5.5%[87.6 µM],-7.9%[70.6 µM],i
CCCN1C(=O)CCc2cc(NC(=O)c3ccc(C)cc3)ccc21,u,u,-19.9%,11.1%,-14.2%,31.6µM*
